# Results from PubChem BioAssay (EPA / NIEHS).
# Results filed as inconclusive are left out. Calls of active or inactive are those of the source. Rule for the calls: active = hit-call score of the fitted dose curve at least 0.9, where 1 is the maximum; inconclusive = response in the unintended direction; inactive = score below 0.9.
# Columns and labels:
# [1] = target: human Protein Phosphatase, Mg2+/Mn2+ Dependent 1A (PPM1A), PPM1A (gene 5494) (UniProt P35813); assay: NVS_ENZ_hPPM1A: NovaScreen (NVS) Enzymatic Assay for human Protein Phosphatase, Mg2+/Mn2+ Dependent 1A (PPM1A) (AID 2283198)
# In short: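 Primary screen in duplicate at 25 uM, with actives then titrated to a maximum of 50 uM. Recombinant PPM1A dephosphorylation of fluorescent substrate measured at 1 h, with substrate and product separated by mobility shift; inhibition fitted against DMSO.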
# [2] = target: human Protein Tyrosine Phosphatase Non-receptor Type 1 (PTPN1), PTPN1 (gene 5770) (UniProt P18031); assay: NVS_ENZ_hPTPN1: NovaScreen (NVS) Enzymatic Assay for human Protein Tyrosine Phosphatase Non-receptor Type 1 (PTPN1) (AID 2283201)
# In short: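 Chemicals were first tested in duplicate at 25 uM, and those passing threshold went on to singleton concentration series topping at 50 uM. Recombinant enzyme, specific substrate, product separated by mobility shift, fluorescence read at 1.33 h; activity loss relative to DMSO.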
# [3] = target: Tyrosine-protein phosphatase non-receptor type 12 (Homo sapiens) (UniProt Q05209); assay: NVS_ENZ_hPTPN12: NovaScreen (NVS) Enzymatic Assay for human Protein Tyrosine Phosphatase Non-receptor Type 12 (PTPN12) (AID 2283204)
# Procedure: NVS_ENZ_hPTPN12 is a biochemical, single-readout assay that uses extracted gene-proteins in a cell-free assay. Measurements were taken 1.33 hours after chemical dosing in a 384-well plate.NVS_ENZ_hPTPN12 is one of one assay component(s) measured or calculated from the NVS_ENZ_hPTPN12 assay. It is designed to make measurements of enzyme activity, a form of enzyme reporter, as detected with fluorescence intensity signals by Fluorescence and electrophoretic mobility shift technology.Data from the assay component NVS_ENZ_hPTPN12 was analyzed into 1 assay endpoint. This assay endpoint, NVS_ENZ_hPTPN12, was analyzed in the positive analysis fitting direction relative to DMSO as the negative control and baseline of activity. Using a type of enzyme reporter, loss-of-signal activity can be used to understand changes in the enzymatic activity as they relate to the gene PTPN12. Furthermore, this assay endpoint can be referred to as a primary readout, because this assay has produced multiple assay endpoints where this one serves a enzymatic activity function. To generalize the intended target to other relatable targets, this assay endpoint is annotated to the phosphatase intended target family, where the subfamily is non-receptor tyrosine phosphatase. […]
# [4] = target: Tyrosine-protein phosphatase non-receptor type 13 (Homo sapiens) (UniProt Q12923); assay: NVS_ENZ_hPTPN13: NovaScreen (NVS) Enzymatic Assay for human Protein Tyrosine Phosphatase Non-receptor Type 13 (PTPN13) (AID 2283205)
# In short: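 Screened first at a single 25 uM in duplicate; compounds passing the threshold (e.g. 30% inhibition) were rerun in concentration series, top 50 uM. Recombinant enzyme, fluorescent substrate, mobility-shift separation, 0.5 h read. Data fitted as inhibition relative to DMSO.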
# [5] = target: Serine/threonine-protein phosphatase PP1-alpha catalytic subunit (Homo sapiens) (UniProt P62136); assay: NVS_ENZ_hPPP1CA: NovaScreen (NVS) Enzymatic Assay for human Protein Phosphatase 1 Aatalytic subunit Alpha (PPP1CA) (AID 2283200)
# In short: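 Chemicals were first screened in duplicate at 25 uM, and those passing threshold (e.g. 30% inhibition) were run as concentration series to 50 uM. Cell-free recombinant protein, 1.33 h read, fluorescent substrate/product mobility-shift detection, normalised to DMSO.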
# [6] = target: Tyrosine-protein phosphatase non-receptor type 14 (Homo sapiens) (UniProt Q15678); assay: NVS_ENZ_hPTPN14: NovaScreen (NVS) Enzymatic Assay for human Protein Tyrosine Phosphatase Non-receptor Type 14 (PTPN14) (AID 2283206)
# In short: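 Fluorescent substrate turnover by recombinant human PTPN14 was measured 0.5 h after compound addition, with substrate and product separated by mobility shift. Single-point screening at 25 uM, then concentration-response up to 50 uM for chemicals meeting threshold (e.g., 30% inhibition).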
# Sequence of Tyrosine-protein phosphatase non-receptor type 13 (Homo sapiens) (Q12923 whole entry, looked up): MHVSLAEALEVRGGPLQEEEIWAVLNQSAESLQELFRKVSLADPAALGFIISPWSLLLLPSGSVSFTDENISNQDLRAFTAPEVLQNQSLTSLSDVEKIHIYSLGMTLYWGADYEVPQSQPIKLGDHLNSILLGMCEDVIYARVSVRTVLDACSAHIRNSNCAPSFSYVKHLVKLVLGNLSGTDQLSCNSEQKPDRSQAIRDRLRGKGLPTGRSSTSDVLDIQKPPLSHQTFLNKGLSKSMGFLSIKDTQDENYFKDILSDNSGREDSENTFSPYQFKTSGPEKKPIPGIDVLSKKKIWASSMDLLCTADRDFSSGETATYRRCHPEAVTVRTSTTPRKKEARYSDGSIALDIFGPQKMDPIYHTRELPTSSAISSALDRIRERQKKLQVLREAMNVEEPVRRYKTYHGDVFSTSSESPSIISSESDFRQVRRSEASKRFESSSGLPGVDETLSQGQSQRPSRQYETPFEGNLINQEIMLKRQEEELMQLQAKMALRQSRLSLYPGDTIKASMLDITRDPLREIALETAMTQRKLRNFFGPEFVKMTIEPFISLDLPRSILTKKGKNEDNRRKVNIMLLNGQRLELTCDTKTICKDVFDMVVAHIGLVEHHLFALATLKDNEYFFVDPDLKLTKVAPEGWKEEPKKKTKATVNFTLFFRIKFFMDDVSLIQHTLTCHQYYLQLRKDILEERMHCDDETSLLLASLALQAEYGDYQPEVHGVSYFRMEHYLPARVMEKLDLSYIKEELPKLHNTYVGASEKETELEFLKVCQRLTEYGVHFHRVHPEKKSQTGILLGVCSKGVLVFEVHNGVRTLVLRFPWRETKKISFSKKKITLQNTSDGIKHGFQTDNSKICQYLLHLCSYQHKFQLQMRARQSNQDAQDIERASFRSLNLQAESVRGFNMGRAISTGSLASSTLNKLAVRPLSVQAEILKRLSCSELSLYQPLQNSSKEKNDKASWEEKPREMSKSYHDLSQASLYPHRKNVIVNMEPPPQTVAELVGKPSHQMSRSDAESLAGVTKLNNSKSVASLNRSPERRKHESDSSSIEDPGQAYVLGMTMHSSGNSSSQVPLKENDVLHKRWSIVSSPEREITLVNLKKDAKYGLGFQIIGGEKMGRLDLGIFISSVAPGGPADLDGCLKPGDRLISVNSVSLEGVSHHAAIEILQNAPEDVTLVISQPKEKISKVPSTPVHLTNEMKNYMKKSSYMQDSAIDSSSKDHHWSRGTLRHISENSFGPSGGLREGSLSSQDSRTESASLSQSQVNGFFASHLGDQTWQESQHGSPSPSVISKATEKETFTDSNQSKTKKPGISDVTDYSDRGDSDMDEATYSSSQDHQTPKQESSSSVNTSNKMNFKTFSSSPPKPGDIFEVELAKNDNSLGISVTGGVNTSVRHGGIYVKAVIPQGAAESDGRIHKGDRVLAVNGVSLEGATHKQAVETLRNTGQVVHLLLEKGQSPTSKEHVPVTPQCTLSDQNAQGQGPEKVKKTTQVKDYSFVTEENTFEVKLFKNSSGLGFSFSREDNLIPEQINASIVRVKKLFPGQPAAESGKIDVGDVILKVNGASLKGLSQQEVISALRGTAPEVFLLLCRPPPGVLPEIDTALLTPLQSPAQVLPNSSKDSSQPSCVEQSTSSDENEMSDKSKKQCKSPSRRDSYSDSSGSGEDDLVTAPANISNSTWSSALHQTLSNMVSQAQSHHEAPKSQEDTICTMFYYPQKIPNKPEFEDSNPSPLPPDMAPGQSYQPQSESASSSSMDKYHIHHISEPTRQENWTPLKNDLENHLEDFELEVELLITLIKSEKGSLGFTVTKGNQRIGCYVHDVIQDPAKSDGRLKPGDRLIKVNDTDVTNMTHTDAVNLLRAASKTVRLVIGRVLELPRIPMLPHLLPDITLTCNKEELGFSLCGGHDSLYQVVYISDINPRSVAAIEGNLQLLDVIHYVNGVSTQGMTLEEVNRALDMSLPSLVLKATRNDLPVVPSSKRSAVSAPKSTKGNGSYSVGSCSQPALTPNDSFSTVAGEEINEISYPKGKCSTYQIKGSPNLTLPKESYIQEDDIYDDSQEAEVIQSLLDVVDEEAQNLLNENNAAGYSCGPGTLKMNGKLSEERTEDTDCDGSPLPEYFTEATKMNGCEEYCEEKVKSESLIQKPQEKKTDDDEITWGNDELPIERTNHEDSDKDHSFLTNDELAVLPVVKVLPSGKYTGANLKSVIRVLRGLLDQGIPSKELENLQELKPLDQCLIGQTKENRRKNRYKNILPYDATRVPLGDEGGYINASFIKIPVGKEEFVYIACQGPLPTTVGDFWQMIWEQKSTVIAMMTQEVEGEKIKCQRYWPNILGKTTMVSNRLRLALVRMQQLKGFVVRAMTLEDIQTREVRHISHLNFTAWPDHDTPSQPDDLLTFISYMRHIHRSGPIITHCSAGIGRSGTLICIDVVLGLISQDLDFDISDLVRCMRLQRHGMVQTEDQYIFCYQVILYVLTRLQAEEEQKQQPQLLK
# Sequence of human Protein Tyrosine Phosphatase Non-receptor Type 1 (PTPN1), PTPN1 (gene 5770) (P18031 whole entry, looked up): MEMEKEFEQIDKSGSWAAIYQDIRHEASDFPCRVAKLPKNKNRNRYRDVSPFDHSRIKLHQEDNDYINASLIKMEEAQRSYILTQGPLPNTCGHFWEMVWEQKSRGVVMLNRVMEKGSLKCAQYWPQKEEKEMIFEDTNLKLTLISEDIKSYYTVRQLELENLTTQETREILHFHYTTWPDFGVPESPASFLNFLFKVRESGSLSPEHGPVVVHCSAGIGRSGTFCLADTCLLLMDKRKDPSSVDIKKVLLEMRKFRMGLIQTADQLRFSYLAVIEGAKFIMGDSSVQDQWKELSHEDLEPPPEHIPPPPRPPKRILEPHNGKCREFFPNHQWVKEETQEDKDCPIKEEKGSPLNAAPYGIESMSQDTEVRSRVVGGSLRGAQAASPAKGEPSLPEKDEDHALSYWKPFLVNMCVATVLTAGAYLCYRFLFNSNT
# Sequence of Tyrosine-protein phosphatase non-receptor type 12 (Homo sapiens) (Q05209 whole entry, looked up): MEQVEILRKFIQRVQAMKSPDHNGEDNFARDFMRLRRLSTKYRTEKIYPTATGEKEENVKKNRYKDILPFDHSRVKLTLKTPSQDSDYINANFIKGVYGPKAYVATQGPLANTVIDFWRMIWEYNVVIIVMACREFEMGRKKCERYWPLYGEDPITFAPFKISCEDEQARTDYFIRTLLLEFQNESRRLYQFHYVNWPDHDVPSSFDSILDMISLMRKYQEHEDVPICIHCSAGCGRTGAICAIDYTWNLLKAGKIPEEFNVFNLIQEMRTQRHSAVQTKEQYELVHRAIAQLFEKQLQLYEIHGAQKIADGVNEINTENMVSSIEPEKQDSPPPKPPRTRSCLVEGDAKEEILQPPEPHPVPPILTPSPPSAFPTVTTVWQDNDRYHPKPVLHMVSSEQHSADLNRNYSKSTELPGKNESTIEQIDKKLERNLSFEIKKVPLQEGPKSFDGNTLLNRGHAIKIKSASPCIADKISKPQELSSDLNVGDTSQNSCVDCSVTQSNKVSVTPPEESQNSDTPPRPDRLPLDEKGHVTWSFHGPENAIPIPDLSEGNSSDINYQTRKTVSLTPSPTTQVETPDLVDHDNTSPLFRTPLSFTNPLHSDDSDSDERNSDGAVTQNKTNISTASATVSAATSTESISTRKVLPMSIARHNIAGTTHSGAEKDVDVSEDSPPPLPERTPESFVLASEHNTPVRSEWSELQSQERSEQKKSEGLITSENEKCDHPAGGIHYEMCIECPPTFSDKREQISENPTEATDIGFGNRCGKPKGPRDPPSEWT
# Sequence of Serine/threonine-protein phosphatase PP1-alpha catalytic subunit (Homo sapiens) (P62136 whole entry, looked up): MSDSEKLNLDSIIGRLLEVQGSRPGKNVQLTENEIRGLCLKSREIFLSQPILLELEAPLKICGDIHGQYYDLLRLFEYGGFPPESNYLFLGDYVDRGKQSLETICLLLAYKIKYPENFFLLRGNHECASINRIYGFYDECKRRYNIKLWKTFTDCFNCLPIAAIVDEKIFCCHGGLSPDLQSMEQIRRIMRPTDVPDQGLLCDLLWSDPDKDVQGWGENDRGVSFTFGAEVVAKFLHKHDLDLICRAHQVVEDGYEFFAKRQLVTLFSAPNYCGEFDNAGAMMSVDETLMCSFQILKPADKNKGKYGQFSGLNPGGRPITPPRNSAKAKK
# Sequence of human Protein Phosphatase, Mg2+/Mn2+ Dependent 1A (PPM1A), PPM1A (gene 5494) (P35813 whole entry, looked up): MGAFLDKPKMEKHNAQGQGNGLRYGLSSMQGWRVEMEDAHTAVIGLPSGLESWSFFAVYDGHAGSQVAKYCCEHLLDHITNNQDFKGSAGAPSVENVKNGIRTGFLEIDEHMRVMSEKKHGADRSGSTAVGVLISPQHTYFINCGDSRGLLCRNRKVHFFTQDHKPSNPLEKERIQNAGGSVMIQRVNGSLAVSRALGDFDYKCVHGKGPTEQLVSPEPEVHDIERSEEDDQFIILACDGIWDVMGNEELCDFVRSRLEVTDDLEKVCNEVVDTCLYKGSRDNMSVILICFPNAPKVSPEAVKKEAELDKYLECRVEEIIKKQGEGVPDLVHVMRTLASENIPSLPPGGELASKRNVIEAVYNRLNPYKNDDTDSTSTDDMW
smiles,measurement,setting,value
CC(=O)[O][Hg][c]1ccccc1,outcome,[1],inactive
same,AC50,[2],9.68 µM (active)
same,AC50,[3],16 µM (active)
same,AC50,[4],5.38 µM (active)
CCC(C)(C)c1ccc(O)c(C(C)(C)CC)c1,outcome,[5],inactive
O=C(Nc1ccc2[nH]ccc2c1)c1cc2cc(F)ccc2n1Cc1cccc(F)c1,outcome,[2],inactive
CCOC(=O)Nc1cccc(OC(=O)Nc2ccccc2)c1,outcome,[3],inactive
CC(C)(c1ccccc1)c1ccc(O)c(C(C)(C)c2ccccc2)c1,outcome,[4],inactive
ClC1(Cl)C2(Cl)C3(Cl)C4(Cl)C(Cl)(Cl)C5(Cl)C3(Cl)C1(Cl)C5(Cl)C24Cl (centres undefined),outcome,[6],inactive
